In general, AC50 refers to the midpoint of the concentration-response curve, whichever way the signal moves.

Experimental findings from PubChem BioAssay (EPA / NIEHS) are described below.

Results filed as inconclusive are left out. The source made the active and inactive calls. The calls were made as follows, unless noted: active = hit-call score of the fitted dose curve at least 0.9, where 1 is the maximum; inactive = score below 0.9.

The target of test [1] is Retinoic acid receptor RXR-alpha (Homo sapiens) (UniProt P19793). The test is described as follows: ATG_RXRa_TRANS: Attagene TRANS-FACTORIAL HepG2 Assay for human Retinoid X Receptor alpha (RXRa) (AID 2283012; active = hit-call score of the fitted dose curve at least 0.9, where 1 is the maximum). The essentials: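 Cells (HepG2) carried transiently transfected GAL4-responsive reporter units. Following a 24 h chemical incubation, reporter mRNA induction was read via RT-PCR fragment analysis; DMSO served as negative control and baseline.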
Chain of Retinoic acid receptor RXR-alpha (Homo sapiens) (P19793 whole entry, looked up, the tested form may be a part): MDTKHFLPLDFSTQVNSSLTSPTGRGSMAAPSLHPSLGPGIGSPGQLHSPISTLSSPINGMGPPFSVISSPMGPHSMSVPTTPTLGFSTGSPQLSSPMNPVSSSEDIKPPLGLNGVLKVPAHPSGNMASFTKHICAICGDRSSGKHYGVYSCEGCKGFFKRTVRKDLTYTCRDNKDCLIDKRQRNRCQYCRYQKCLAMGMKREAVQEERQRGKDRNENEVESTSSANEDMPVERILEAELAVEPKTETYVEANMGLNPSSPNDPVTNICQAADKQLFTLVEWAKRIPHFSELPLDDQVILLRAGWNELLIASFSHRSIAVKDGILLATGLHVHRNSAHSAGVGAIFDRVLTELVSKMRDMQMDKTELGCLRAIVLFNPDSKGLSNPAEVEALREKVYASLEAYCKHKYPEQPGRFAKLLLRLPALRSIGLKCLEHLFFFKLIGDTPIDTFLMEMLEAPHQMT

The target in test [2] is human Thyroid Receptor alpha (THRa1), THRA (gene 7067) (UniProt P10827). The test is described as follows: ATG_THRa1_TRANS: Attagene TRANS-FACTORIAL HepG2 Assay for human Thyroid Receptor alpha (THRa1) (AID 2283014; active = hit-call score of the fitted dose curve at least 0.9, where 1 is the maximum). The essentials: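 Reporter transcript induction, read by capillary electrophoresis of 6-FAM-labelled RT-PCR products, reflects activity of a transfected THRa1-Gal4 fusion in HepG2 liver cells. Cells were dosed for 24 h; activity was fitted in the positive direction against DMSO.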
Chain of human Thyroid Receptor alpha (THRa1), THRA (gene 7067) (P10827 whole entry, looked up, the tested form may be a part): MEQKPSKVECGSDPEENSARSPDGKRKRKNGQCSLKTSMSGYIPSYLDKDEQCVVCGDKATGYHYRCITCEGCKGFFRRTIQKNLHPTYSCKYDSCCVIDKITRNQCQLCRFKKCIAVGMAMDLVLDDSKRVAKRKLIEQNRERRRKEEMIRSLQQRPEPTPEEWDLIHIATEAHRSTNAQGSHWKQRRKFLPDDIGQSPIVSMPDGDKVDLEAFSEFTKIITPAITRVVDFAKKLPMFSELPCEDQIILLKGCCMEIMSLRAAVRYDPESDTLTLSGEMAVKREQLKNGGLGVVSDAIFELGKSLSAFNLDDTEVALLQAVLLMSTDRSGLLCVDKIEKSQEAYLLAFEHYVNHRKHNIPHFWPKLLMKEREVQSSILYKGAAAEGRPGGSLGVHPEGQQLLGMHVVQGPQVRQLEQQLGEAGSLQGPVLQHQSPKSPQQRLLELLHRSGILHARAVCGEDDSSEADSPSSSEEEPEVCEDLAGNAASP

Read-out in test [3]: E-selectin (Homo sapiens) (UniProt P16581)
The test is described as follows: BSK_3C_Eselectin: BioMAP Diversity Plus: 3C Assay for Eselectin Biomarker Activity (AID 2283015).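 As to outcome: cell surface E-selectin protein quantified by ELISA 24 h after dosing.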 To be noted: primary human endothelial cells (HUVEC); actives raise or lower the signal. The essentials:
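ELISA read-out of E-selectin on endothelial monolayers after 24 h chemical treatment. Human umbilical vein primary cells served as the system, with DMSO defining baseline activity for bidirectional fitting.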

Read-out in test [4]: Interleukin-1 alpha (IL1a), IL1A (gene 3552)
The test can be described thus: BSK_BE3C_IL1a: BioMAP Diversity Plus: BE3C Assay for Interleukin-1 alpha (IL1a) Biomarker Activity (AID 2283016). To be noted: primary human bronchial epithelial cells; actives raise or lower the signal. The method in brief:
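Cultures of primary human bronchial epithelial cells receive test chemical. After 24 h, IL-1a is quantified by ELISA, while parallel wells are fixed in TCA and SRB-stained for total protein. Changes in either direction are fitted relative to DMSO.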

Read-out in test [5]: Monocyte Chemoattractant Protein-1 (MCP1), CCL2 (gene 6347)
The test can be described thus: BSK_3C_MCP1: BioMAP Diversity Plus: 3C Assay for Monocyte Chemoattractant Protein-1 (MCP1) Biomarker Activity (AID 2283017). To be noted: primary human endothelial cells (HUVEC); actives raise or lower the signal. The method in brief: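 ELISA read-out of MCP-1 from human umbilical vein endothelial cell cultures harvested 24 h post-dosing. Gain or loss of signal was fitted relative to DMSO.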

Read-out in test [6]: Monocyte Chemoattractant Protein-1 (MCP1), CCL2 (gene 6347)
The test can be described thus: BSK_4H_MCP1: BioMAP Diversity Plus: 4H Assay for Monocyte Chemoattractant Protein-1 (MCP1) Biomarker Activity (AID 2283018). To be noted: primary human endothelial cells (HUVEC); actives raise or lower the signal. The method in brief:
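Readout: MCP-1 ELISA on compound-treated HUVEC, sampled 24 h post-dosing. Baseline and negative control DMSO; bidirectional fit. Overt toxicity checked alongside by sulforhodamine B protein staining at time of biomarker measurement.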

Read-out in test [7]: Human Leukocyte Antigen - DR isotype (HLADR), HLA-DRA (gene 3122)
The test is described as follows: BSK_3C_HLADR: BioMAP Diversity Plus: 3C Assay for Human Leukocyte Antigen - DR isotype (HLADR) Biomarker Activity (AID 2283019).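 As to outcome: ELISA of cell-surface HLA-DR on HUVEC 24 h after dosing.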 To be noted: primary human endothelial cells (HUVEC); actives raise or lower the signal. The method in brief:
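ELISA readout of surface HLA-DR on human umbilical vein endothelium, taken 24 h after chemical treatment. Gain- and loss-of-signal were both fitted relative to DMSO.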

Read-out in test [8]: Interleukin-8 (IL8), CXCL8 (gene 3576)
The test can be described thus: BSK_3C_IL8: BioMAP Diversity Plus: 3C Assay for Interleukin-8 (IL8) Biomarker Activity (AID 2283020). The conditions noted are these: primary human endothelial cells (HUVEC); actives raise or lower the signal. The method in brief:
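Human vascular endothelial cells (umbilical vein) in the 3C system; IL-8 level detected by ELISA at 24 h post-dose, with DMSO as baseline.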

Read-out in test [9]: Monokine induced gamma interferon (MIG), CXCL9 (gene 4283)
The test can be described thus: BSK_3C_MIG: BioMAP Diversity Plus: 3C Assay for Monokine induced gamma interferon (MIG) Biomarker Activity (AID 2283021). The conditions noted are these: primary human endothelial cells (HUVEC); actives raise or lower the signal. The method in brief: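 After 24 h of treatment, human umbilical vein endothelial cultures (3C system) had their MIG biomarker level determined by ELISA, with DMSO serving as negative control.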

Test [10] can be described thus: BSK_3C_SRB: Viability Assessment in the BioMAP Diversity Plus: 3C Assay (AID 2283023).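 Also: fitted both ways against DMSO so a hit may be signal rise or drop.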 The conditions noted are these: primary human endothelial cells (HUVEC). The essentials: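 Absorbance at 560 nm of sulforhodamine B-stained (0.1%) total protein served as a cytotoxicity readout in human umbilical vein endothelial cells, 24 h after chemical treatment. Signal was fitted bidirectionally relative to DMSO.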

Read-out in test [11]: Matrix Metallopeptidase 1 (MMP1), MMP1 (gene 4312)
The test can be described thus: BSK_BE3C_MMP1: BioMAP Diversity Plus: BE3C Assay for Matrix Metallopeptidase 1 (MMP1) Biomarker Activity (AID 2283024). To be noted: primary human bronchial epithelial cells; actives raise or lower the signal. The essentials: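 Dose cells, wait 24 h, run MMP1 ELISA; cells are human bronchial epithelial primaries. Both increases and decreases relative to DMSO counted.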

Test [12] can be described thus: BSK_3C_Vis: BioMAP Diversity Plus: 3C Assay for Morphology Visualization (AID 2283025).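 Also: fitted both ways so gain or loss versus DMSO counts.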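 As to AC50: light microscopy image of cell morphology used as background control.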 The conditions noted are these: primary human endothelial cells (HUVEC). The method in brief:
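Endothelial cells from human umbilical vein were treated with test chemicals for 24 h and inspected by light microscopy for changes in cell conformation.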

Read-out in test [13]: Pselectin, SELP (gene 6403)
The test is described as follows: BSK_4H_Pselectin: BioMAP Diversity Plus: 4H Assay for Pselectin Biomarker Activity (AID 2283026). To be noted: primary human endothelial cells (HUVEC); actives raise or lower the signal. The essentials:
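Human vascular endothelium from umbilical vein; P-selectin measured by ELISA at 24 h post-dose, with cytotoxicity checked by sulforhodamine B total-protein staining in parallel cultures (0.1% SRB after 10% TCA fixation, read at 560 nm).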

A short description of test [14]: BSK_4H_SRB: Viability Assessment in the BioMAP Diversity Plus: 4H Assay (AID 2283027).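 Also: cells exposed to compound for 24 h before staining.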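 As to AC50: curves fitted both ways versus DMSO so AC50 may be loss or gain.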 To be noted: primary human endothelial cells (HUVEC). The method in brief: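 Human umbilical vein endothelial cells, 24 h after chemical dosing; total protein measured by 0.1% sulforhodamine B staining after 10% TCA fixation, read at 560 nm. Bidirectional fitting against DMSO.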

The nature of test [15]: BSK_BE3C_SRB: Viability Assessment in the BioMAP Diversity Plus: BE3C Assay (AID 2283028). The conditions noted are these: primary human bronchial epithelial cells. The essentials: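 Cells (human bronchial epithelial, primary) are treated with chemicals, and after 24 h the parallel cultures are fixed in 10% TCA. These are then stained with 0.1% SRB and read at 560 nm. Gain or loss of signal is fitted relative to DMSO.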

Read-out in test [16]: Thrombomodulin, THBD (gene 7056)
The test can be described thus: BSK_3C_Thrombomodulin: BioMAP Diversity Plus: 3C Assay for Thrombomodulin Biomarker Activity (AID 2283029). The conditions noted are these: primary human endothelial cells (HUVEC); actives raise or lower the signal. The method in brief: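 Thrombomodulin ELISA, human primary HUVEC, 24 h post-dose; data fitted in both directions relative to DMSO.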

The target of test [17] is human Retinoid X Receptor beta (RXRb), RXRB (gene 6257) (UniProt P28702). The test can be described thus: ATG_RXRb_TRANS: Attagene TRANS-FACTORIAL HepG2 Assay for human Retinoid X Receptor beta (RXRb) (AID 2283013; active = hit-call score of the fitted dose curve at least 0.9, where 1 is the maximum). The essentials:
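Multiplexed TRANS reporter assay in HepG2; 24 h dosing; reporter mRNA by RT-PCR/CE fluorescence; gain-of-signal relative to DMSO.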

Test [18] addresses human Vitamin D Receptor (VDR), VDR (gene 7421) (UniProt P11473). The test is described as follows: ATG_VDR_TRANS: Attagene TRANS-FACTORIAL HepG2 Assay for human Vitamin D Receptor (VDR) (AID 2283022; active = hit-call score of the fitted dose curve at least 0.9, where 1 is the maximum). The method in brief:
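Steps: transfect HepG2 with GAL4-UAS-driven reporter constructs; dose compounds 24 h; isolate RNA, reverse-transcribe, PCR-amplify with 6-FAM-labelled primer extension and HpaI digestion; quantify fragments by capillary electrophoresis relative to DMSO.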

Chain of human Retinoid X Receptor beta (RXRb), RXRB (gene 6257) (P28702 whole entry, looked up): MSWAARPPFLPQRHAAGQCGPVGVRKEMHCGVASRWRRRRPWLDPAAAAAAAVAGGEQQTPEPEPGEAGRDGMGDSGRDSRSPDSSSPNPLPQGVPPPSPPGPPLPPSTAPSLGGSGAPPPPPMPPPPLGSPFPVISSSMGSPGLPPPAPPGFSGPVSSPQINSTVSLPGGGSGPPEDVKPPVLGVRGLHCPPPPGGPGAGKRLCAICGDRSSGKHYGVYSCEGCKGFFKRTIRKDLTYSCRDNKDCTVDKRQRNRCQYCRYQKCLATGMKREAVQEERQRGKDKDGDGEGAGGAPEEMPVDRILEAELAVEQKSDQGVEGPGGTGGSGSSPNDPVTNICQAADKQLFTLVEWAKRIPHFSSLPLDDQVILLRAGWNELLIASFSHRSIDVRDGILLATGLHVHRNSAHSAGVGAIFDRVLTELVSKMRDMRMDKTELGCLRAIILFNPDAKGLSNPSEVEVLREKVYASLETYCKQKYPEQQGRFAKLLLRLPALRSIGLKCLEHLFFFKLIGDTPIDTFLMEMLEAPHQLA
Chain of human Vitamin D Receptor (VDR), VDR (gene 7421) (P11473 whole entry, looked up, the tested form may be a part): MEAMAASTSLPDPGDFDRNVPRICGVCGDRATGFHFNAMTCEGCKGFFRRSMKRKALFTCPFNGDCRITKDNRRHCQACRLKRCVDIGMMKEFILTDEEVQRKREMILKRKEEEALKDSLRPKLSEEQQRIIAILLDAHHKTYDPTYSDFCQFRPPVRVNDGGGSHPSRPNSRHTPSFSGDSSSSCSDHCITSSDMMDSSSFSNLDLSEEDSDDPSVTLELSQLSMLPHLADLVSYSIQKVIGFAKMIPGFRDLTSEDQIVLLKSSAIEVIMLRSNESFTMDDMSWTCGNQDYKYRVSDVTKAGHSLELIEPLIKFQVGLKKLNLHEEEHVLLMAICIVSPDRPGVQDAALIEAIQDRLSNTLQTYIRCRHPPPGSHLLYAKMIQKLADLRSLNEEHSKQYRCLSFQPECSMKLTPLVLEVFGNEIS
Chain of E-selectin (Homo sapiens) (P16581 whole entry, looked up): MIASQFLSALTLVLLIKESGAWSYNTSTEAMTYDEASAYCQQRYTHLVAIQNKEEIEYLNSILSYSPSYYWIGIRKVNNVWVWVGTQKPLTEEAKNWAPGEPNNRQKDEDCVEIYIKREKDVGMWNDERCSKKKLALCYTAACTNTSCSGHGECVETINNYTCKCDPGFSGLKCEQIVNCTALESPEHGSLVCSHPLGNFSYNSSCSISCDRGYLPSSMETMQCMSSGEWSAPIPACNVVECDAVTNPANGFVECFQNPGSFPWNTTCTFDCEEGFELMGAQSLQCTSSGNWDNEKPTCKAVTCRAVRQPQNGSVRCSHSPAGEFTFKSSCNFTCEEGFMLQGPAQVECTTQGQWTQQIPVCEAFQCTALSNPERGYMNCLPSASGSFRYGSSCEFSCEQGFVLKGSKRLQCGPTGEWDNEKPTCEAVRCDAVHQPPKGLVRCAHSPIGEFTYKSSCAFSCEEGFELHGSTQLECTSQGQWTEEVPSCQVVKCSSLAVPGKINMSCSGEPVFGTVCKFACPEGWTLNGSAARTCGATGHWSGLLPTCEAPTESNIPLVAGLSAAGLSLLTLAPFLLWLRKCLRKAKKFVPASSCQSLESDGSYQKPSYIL

As to `Cc1ccc2c(c1N)C(=O)c1ccccc1C2=O`, the compound was called inactive in [1], in test [2], in test [3], in test [4], in test [5] and in test [6]. Also, the result in test [8], in test [9], in test [11], in test [13], in [14] and in test [15] was inactive. Further, in test [16], the result was inactive. Further, the AC50 is 15 µM (active) in test [7], 4.25 µM (active) in test [10] and 13.6 µM (active) in test [12].
As to `CCOP(=S)(OCC)SCSCC`, the compound was classed as inactive in test [1], in test [3], in [4], in test [6], in test [7] and in test [8]. Besides, the outcome in test [9], in test [18], in test [10], in test [11], in test [12] and in [13] was inactive. Moreover, the outcome in test [14], in test [15] and in test [16] was inactive. In addition, the AC50 in test [17] was 48.2 µM (active).
`CC(O)C#N` (stereo not given): the compound was called inactive in test [1], in [2] and in test [18].
`CCCCc1ccc(O)cc1`: the compound was called inactive in [1].
Consider `CC(=O)CCc1ccc2c(c1)OCO2`, for which the compound was called inactive in [1] and in test [17].
In the case of `c1ccc2c(c1)Nc1ccccc1S2`, the result in test [1], in [2], in [3], in test [4], in test [6] and in [7] was inactive. The result in [8], in test [9], in [10], in [11], in [12] and in [14] was inactive. Besides, the result in test [15] and in [16] was inactive.
Turning to `CCCCC(CC)COP(=O)(Oc1ccccc1)Oc1ccccc1` (stereo not given), the compound was called inactive in [1], in [9], in test [18] and in [15]. Also, the AC50 was 6.53 µM (active) in test [3]; 8.12 µM (active) in test [4]; 10.6 µM (active) in test [5]; 7.85 µM (active) in [6]; 9.37 µM (active) in [7]; 6.65 µM (active) in [8]. Moreover, the concentration at half-maximal activity (AC50) in test [10] is 9.7 µM (active); in test [11] it was 1.91 µM (active); in [12], 10.1 µM (active); in test [13] it was 12.3 µM (active); in [14], 20 µM (active); in test [16], 3.97 µM (active).
With `N#Cc1cc([N+](=O)[O-])ccc1N`, the compound was classed as inactive in test [1], in test [3], in test [4], in test [5], in test [6] and in test [7]. Besides, the result in test [8], in test [9], in test [18], in test [10], in [11] and in test [12] was inactive. Besides, the result in test [13], in [14], in [15] and in [16] was inactive.
Take `O=[N+]([O-])c1cc(Cl)ccc1Cl`: the compound was classed as inactive in test [1] and in test [17].
`Cc1ccc(O)cc1C`: the call in test [1], in [17], in test [2], in test [3], in [4] and in test [6] was inactive. Further, the result in test [7], in test [8], in [9], in [10], in test [11] and in test [12] was inactive. Further, the result in [14], in [15] and in test [16] was inactive.
Take `OCC(F)(F)OC(F)(F)C(F)(F)OC(F)(F)CO`: the compound was classed as inactive in test [1], in [17], in test [3], in test [4], in test [6] and in test [7]. The result in test [8], in test [9], in test [18], in test [10], in test [11] and in test [14] was inactive. Moreover, the result in [15] and in test [16] was inactive.
